Screens deposited in PubChem by National Center for Advancing Translational Sciences (NCATS).
An excerpt weighted towards active compounds, which were near 7.9% of everything screened.
MCF10A rereplic: inducers of DNA re-replication in MCF 10A breast cells. MCF 10A DNA re-replication, Hoechst nuclear intensity, 48 h. Potency, µM (highest dose often 46.1 µM), for inactives: top-dose activity, positive = re-replication, most hits filed as activators. 350,000 compounds, 2.9% hits. AID 624296; further: % of control where 0% means no effect; nearly all actives have a fitted effect of over 50% in size
KB-V1 MDR tox: kills drug-selected multidrug resistant KB-V1 cells; Potency, µM (titrated, usually from 46.1 µM), usual class: cytotoxic; KB-V1 MDR cells viability, CellTiter-Glo, 72 h; 400,000 compounds, 3.4% hits; further: on the % scale 0 is the no-effect control and ±100 the full control effect; nearly all actives have a fitted effect of over 60% in size
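Potencies derive from concentration-effect curves fitted to normalized luminescence (CellTiter-Glo) of KB-V1 cells treated for 72 h at 37 degrees C in phenol-red-free DMEM containing 10% FBS.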
KB-3-1 cytotox: KB-3-1 parental cell cytotoxicity; KB-3-1 viability, CellTiter-Glo ATP luminescence, 72 h; Potency, µM (top dose mostly 46.1 µM), most hits filed as cytotoxic; 400,000 compounds, 1.4% hits; AID 1347075; further: on the % scale 0 is the no-effect control and ±100 the full control effect; nearly all actives have a fitted effect of over 60% in size
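Here the drug-naive KB-3-1 line serves as comparator for MDR sub-line selectivity; cells received compound titrations, 72 h at 37 °C, then CellTiter-Glo readout.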
HT1080 IDH1KD tx: toxicity to HT-1080 IDH1 knockdown cells (counter line) | HT-1080 IDH1 knockdown viability, ATP luminescence, 48 h | Potency, µM (titrated, usually from 46.1 µM), for the others: top-dose activity, negative = toxicity, usual class: cytotoxic | 360,000 compounds, 2% hits;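 further: 0% = DMSO wells and -100% = cell-free medium wells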
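After a 2 h attachment period, IDH1KD HT-1080 cells took pin-transferred compound for 48 h at 37 °C; ATP-based luminescence after 10 min room-temperature reagent incubation reported viability.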
HT1080-NT tox: kills 2HG-producing HT-1080-NT fibrosarcoma cells. HT-1080-NT fibrosarcoma viability, CellTiter-Glo ATP luminescence, 48 h. 360,000 compounds, 1.6% hits. Potency, µM (titrated, usually from 46.1 µM), for the others: at the top dose activity, negative = less viability, most hits filed as cytotoxic;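 further: NT is the 2HG producing partner of a matched IDH1 knockdown line; 0% = DMSO-treated cells and -100% = media-only wells without cells; nearly all actives have a fitted effect of over 55% in size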
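HT-1080-NT; 750 cells/well; 5% FBS RPMI; 48 h compound, 37 degrees C; CellTiter-Glo luminescence; curve fitting and curve-class assignment.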
SW480 rereplic: induces DNA re-replication in SW480 colon adenocarcinoma cells | SW480 DNA re-replication, Hoechst DNA content imaging, 48 h | Potency, µM (series often up to 46.1 µM), without a hit: top-dose re-replication activation, usual class: activators | 340,000 compounds, 1.8% hits; further: % of control where 0% means no effect; nearly all actives have a fitted effect of over 55% in size
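Hoechst fluorescence of nuclei (405 nm excitation, 500-530 nm emission) measured by plate-scanning imager after 48 hr compound exposure at 37 C; re-replication scored as increased number of nuclei with elevated intensity.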
Starred values were filed as active, the others as inactive; i = inactive; u = inconclusive; x = no result shown; ! = not active in a repeat; [ ] = remark or other dose. The call rests on the fitted dose curve; in most records, active means well fitted curve in the direction sought with a large enough effect; inconclusive means small, poorly fitted or top-dose-only effect, or another doubt; inactive means no such curve, though single readings can be large; an effect the other way counts as inactive or inconclusive. Potency means the concentration at half of the fitted maximal effect.

SMILES	MCF10A rereplic	KB-V1 MDR tox	KB-3-1 cytotox	HT1080 IDH1KD tx	HT1080-NT tox	SW480 rereplic
CC(C)(C)c1ccc(OCc2ccc(C(=O)N3CCOCC3)o2)cc1	8.6%	25.9µM*	i	u	u	u
COc1ccc(NC(=O)CCNC(=O)c2ccc([N+](=O)[O-])cc2)cc1S(=O)(=O)N1CCOCC1	3.1%	i	i	-23.5%	-6.3%	-4.2%
CC1(C)Cc2nc3sc4c(=O)n(CC(=O)NCc5ccco5)cnc4c3cc2CO1	9.2µM*	i	u	10µM*	u	16.4µM*
COc1cc2ccccc2cc1C(=O)N(CCN(C)C)c1nc2c(OC)ccc(OC)c2s1	u	i	u	u	16.4µM*	u
Cc1cc(NC(=O)c2cc(-c3ccncc3)nc3ccccc23)ccc1Br	u	8.2µM*	u	-20.5%	2.9%	10.4%
Cc1ccccc1Nc1c(-c2ccc(Cl)s2)nc2ccccn12	x	x	x	-3.4%	-2.8%	x
Oc1csc(Cc2nc(-c3ccccc3F)cs2)n1	-0.8%	i	i	6.8%	0.2%	5.8%
Cc1ccc(NC(=O)Nc2ccc(F)c(Cl)c2)cc1	0.8%	i	i	-4.4%	0.0%	-2.8%
Cc1cc2n(n1)CCCN2C(=O)Nc1ccc(Cl)cc1	x	i	i	x	x	x
Cc1cc(Br)ccc1OCCCCNC(C)(C)C	0.1%	i	u	u	13µM*	2.9%
CN(Cc1nc2ccccc2c(=O)[nH]1)C(=O)c1cccc(S(=O)(=O)N2CCc3ccccc32)c1	u	16.4µM*	i	-13.0%	-15.1%	2.8%
COc1cc(NC(=O)Cn2ncc(Cl)c(Cl)c2=O)c(C)cc1[N+](=O)[O-]	3.66µM*	i	i	2.59µM*	7.31µM*	u
N#Cc1c(-c2ccc(Cl)cc2)c(C#N)c(=O)n(N)c1N	-4.5%	i	i	-1.9%	-5.2%	-8.6%
O=c1oc2c(O)cccc2cc1-c1nc2ccccc2[nH]1	u	i	20.6µM*	-9.4%	-3.9%	3.26µM*
COc1cccc(/C=C(/C(=O)OCC(=O)NC2CCCC(C)C2C)c2ccccc2)c1 (stereo not given)	18.4µM*	i	i	u	u	-16.2%
CN(C)CCCN(C(=O)c1ccc([N+](=O)[O-])s1)c1nc2cc3c(cc2s1)OCCO3	-9.4%	i	i	-2.1%	-1.7%	u
COc1cc(OC)c(C2=NOC(C(=O)Nc3cc(C)nn3-c3ccccc3)C2)cc1Cl (stereo not given)	1.1%	18.4µM*	i	-5.9%	-0.3%	0.8%
O=C(CN1CCN(Cc2ccccc2)CC1)Nc1ccc([N+](=O)[O-])cc1C(=O)Nc1ccccc1F	28.3%	u	i	20.6µM*	16.4µM*	-2.5%
COc1ccc(C2c3ccc(O)cc3Oc3ncn4nc(-c5ccco5)nc4c32)cc1OC (stereo not given)	u	i	i	18.4µM*	u	u
Cc1ccc(C(=O)Nc2cc(C(C)C)c(O)c(C(C)C)c2)cc1	-2.0%	16.4µM*	u	-9.7%	1.2%	-0.9%
Nc1cc(S(=O)(=O)Nc2ccccc2Cl)ccc1N1CCOCC1	0.4%	i	u	1.4%	-6.9%	-2.1%
O=C(NCC(c1ccco1)N1CCN(c2ccc(F)cc2)CC1)C1CCCCC1 (stereo not given)	2.2%	u	i	-8.9%	-0.2%	-6.8%
CC1CC(C)(C)CC2(C1)NC(=O)N(CC(=O)OCc1ccc(Br)cc1)C2=O (stereo not given)	u	16.4µM*	i	u	-5.4%	4.0%
CCN(C(=O)C(C)N1C(=O)/C(=C/c2ccco2)SC1=S)C1CCS(=O)(=O)C1 (stereo not given)	24.4%	i	u	-18.1%	-13.0%	4.11µM*
Cc1cc(C)cc(-n2ccnc2SCC(=O)Nc2ccc(C)c(Cl)c2)c1	x	i	i	x	x	x
SMILES	MCF10A rereplic	KB-V1 MDR tox	KB-3-1 cytotox	HT1080 IDH1KD tx	HT1080-NT tox	SW480 rereplic
COc1ccc(/C(N)=N/OC(=O)Cc2ccc(C)cc2)cc1OC	u	i	i	0.3%	-0.2%	2.91µM*
Cc1ccc(/C(N)=N/OC(=O)N2CCOCC2)cc1	0.3%	u	i	17.8µM*	u	1.5%
COc1ccccc1C(=O)n1nc(-c2ccccc2)nc1NCc1ccco1	-4.2%	u	i	2.0%	8.8%	-8.2%
CCOC(=O)C1=C(C)Nc2sc(C(=O)c3ccc(F)cc3)c(N)c2C1c1ccc(C(=O)OC)cc1 (stereo not given)	2.59µM*	i	i	-14.9%	-2.8%	16.4µM*
CCn1cc(C2=NOC(C(=O)Nc3ccccc3C(=O)OC)C2)c(C)n1 (stereo not given)	-5.7%	10.3µM*	i	-6.8%	1.8%	-10.8%
O=S(=O)(c1ccc(Br)cc1)c1cnc2ccccc2n1	u	i	i	u	u	18.4µM*
CN(CCOc1ccccc1)C(=O)c1cc(S(=O)(=O)N2CCOCC2)c(Cl)cc1Cl	x	u	i	-14.5%	-10.9%	x
O=C(CCN1CCN(CCO)CC1)Nc1ccc(OCc2ccccc2)cc1	6.9%	i	i	-11.2%	-12.0%	-3.8%
CCCCNc1c(-c2cccc(-c3ccc(OC)cc3)c2)nc2cc(C)ccn12	23.1µM*	u	u	u	u	u
Nc1ccn([C@@H]2O[C@H](C(=O)N[C@H](CO)c3ccccc3)[C@@H](O)[C@H]2O)c(=O)n1	x	u	i	2.2%	23.0%	x
CC(=O)N1c2ccc(S(=O)(=O)N3CCC(C(=O)Nc4ccc(C)cn4)CC3)cc2CC1C (stereo not given)	-1.0%	i	16.4µM*	-9.3%	-5.1%	-4.4%
O=C(N[C@@H]1CC[C@@H](CCNS(=O)(=O)c2ccc(Cl)cc2)O[C@@H]1CO)c1cccnc1	x	i	i	13.1%	12.2%	x
O=C1NC(=O)C(c2ccccc2)(c2ccc(O)cc2)N1 (stereo not given)	-0.3%	i	i	3.3%	5.6%	-12.6%
CC(=O)N1CCc2cc(S(=O)(=O)NC(CC(C)C)C(=O)NCCc3ccccc3)ccc21 (stereo not given)	x	i	i	x	x	x
CCOC(=O)[C@H]1[C@H]2COc3ccc(OC)cc3[C@@H]2N2C(=O)c3cc(OC)ccc3NC(=O)[C@@]12C	-4.8%	u	i	5.2%	7.0%	6.51µM*
c1cc(Nc2cccc3nccnc23)c2nccnc2c1	13.4%	u	u	-26.0%	-5.7%	8.2µM*
COc1ccc(N2CCN(C(=O)CCNS(=O)(=O)c3ccc(C)cc3)CC2)cc1	0.4%	i	i	-4.4%	0.1%	-13.3%
Cc1ccc(S(=O)(=O)CCC(=O)OCC(=O)c2cc(C)ccc2C)cc1	1.4%	i	i	1.0%	3.4%	-0.4%
